Assay outcomes: PubChem BioAssay, several laboratories
FBA Mtb inh: inhibitors of M. tuberculosis fructose-bisphosphate aldolase | P9WQA3 | actives 2.3% (n = 360,000) | inhibition, % at 1 µM | AID 588726 | purified M. tuberculosis FBA, fluorescence read-out; in the data active = inhibition above about 27%
Target sequence (P9WQA3 whole entry, looked up): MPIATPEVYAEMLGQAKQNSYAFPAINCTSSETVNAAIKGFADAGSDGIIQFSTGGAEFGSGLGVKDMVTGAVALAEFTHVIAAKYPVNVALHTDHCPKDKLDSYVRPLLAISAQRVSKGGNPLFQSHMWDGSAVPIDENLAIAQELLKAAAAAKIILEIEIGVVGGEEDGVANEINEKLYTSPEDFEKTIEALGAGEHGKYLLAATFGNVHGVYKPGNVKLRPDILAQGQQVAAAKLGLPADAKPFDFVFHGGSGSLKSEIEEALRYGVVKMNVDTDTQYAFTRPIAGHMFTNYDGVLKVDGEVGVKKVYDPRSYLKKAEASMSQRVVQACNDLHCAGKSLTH
Rv3671c inh: inhibits the M. tuberculosis serine protease Rv3671c. inhibition, % at 5.96 µM. P9WHR9. actives 0.048% (n = 320,000); in the data active = inhibition above about 38%;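 note: extracellular domain of Rv3671c used as enzyme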
Mtb bLac sens: beta-lactam sensitization of Mtb H37Rv | inhibition, % at 25 µM | M. tuberculosis H37Rv growth with meropenem, percent inhibition | AID 434955 | actives 0.27% (n = 330,000);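 note: growth measured after seven days incubation then overnight dye step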
GDH-TPI inh: inhibits GDH-TPI coupling enzymes, artifact for Mtb FBA screen; GDH-TPI coupled enzyme counterscreen, NADH absorbance; inhibition, % at 4.8 µM; actives 1.2% (n = 360,000); AID 588335; in the data active = inhibition above about 30%
UGM FP inh: Mtb UDP-galactopyranose mutase inhibition; P9WIQ1; purified UGM, fluorescence polarization probe displacement; inhibition, % at 10 µM; actives 0.06% (n = 320,000); in the data active = inhibition above about 10%, passing the limit was not always enough; inconclusive = no clear call, values can overlap the other calls
RecA intein inh: blocks M. tuberculosis RecA intein splicing. P9WHJ3. cell-free RecA intein splicing, fluorescence. inhibition, % (no concentration beside the values). actives 0.75% (n = 290,000). AID 2221; in the data active = inhibition above about 30%; inconclusive = no clear call, values can overlap the other calls
GFP chromo cs: counter-screen GFP chromophore formation inhibition; actives 83% (n = 2,100); cell-free GFP chromophore formation, fluorescence; shares compounds with RecA intein inh; EC50, µM
Hits are given with their value; 0 = inactive; ? = inconclusive; - = no result shown. A selection: hits, their analogues and other compounds. The true share with any hit is near 4%. Unless noted, the rule behind the calls is not given here.

SMILES | FBA Mtb inh | Rv3671c inh | Mtb bLac sens | GDH-TPI inh | UGM FP inh | RecA intein inh | GFP chromo cs
COc1ccc(/C=N/N2C(=O)c3ccccc3C2=O)cc1 | 0 | 0 | 0 | 0 | 0 | 0 | -
O=C(Nc1ccc(Cl)cc1)/C(=C/c1cccc(O)c1)c1nc2ccccc2s1 | 0 | 0 | 0 | 0 | 0 | 46.4 | 20.6
COc1ccc(N2C(=O)CC(N(CCc3ccccc3)C(=O)/C=C/C(=O)O)C2=O)cc1 (stereo unspecified) | 0 | 0 | 0 | 0 | 0 | 0 | 0
COc1cc(C(=O)CSc2nnc(-c3ccc(O)cc3)n2CC2CCCO2)ccc1NC(C)=O (stereo unspecified) | 0 | 0 | 0 | 0 | 0 | 36 | 0
Cc1ccc(/C=N/NC(=O)c2cc(-c3cccnc3)nc3ccccc23)cc1 | 0 | 0 | 0 | 0 | 0 | 0 | -
O=C(NCc1ccco1)/C(=C/c1cccc(C(F)(F)F)c1)c1nc2ccccc2[nH]1 | 0 | 0 | 0 | 0 | 0 | 37.6 | 0
Cc1ccc(C2C(C#N)=C(N)Oc3n[nH]c(-c4cccs4)c32)s1 (stereo unspecified) | 0 | 0 | 0 | 0 | 0 | 67 | 8.8
COc1cccc(C(=O)NCC(C)(C)SCc2ccc(F)cc2)c1 | 0 | 0 | 0 | 0 | 0 | 0 | -
O=C(CSc1c2c(nc3cc(Cl)ccc13)CCCC2)NCc1ccco1 | 0 | 0 | 0 | 0 | 0 | 30.1 | 0
c1ccc(N2CCN(C3CC4CCC3C4)CC2)cc1 (stereo unspecified) | 0 | 0 | 0 | 0 | 0 | 0 | -
O=C(CCl)NC(=O)NC12CC3CC(CC(C3)C1)C2 | 0 | 0 | 0 | 0 | 0 | 59 | 29
Cc1ccc(S(=O)(=O)N[C@@H](Cc2ccccc2)C(=O)CCl)cc1 | 0 | 0 | 0 | 0 | 0 | 93 | 1.9
CN(c1ccccc1)S(=O)(=O)c1cccc(C(=O)NCCCN2CCCC2=O)c1 | 0 | 0 | 0 | 0 | 0 | 0 | -
COc1ccc(-n2c(=S)[nH]c3sc4c(c3c2=O)CCN(C)C4)cc1 | - | 0 | 0 | - | 0 | 0 | -
COc1cccc(N(C(=O)CCl)C(C(=O)NCCc2ccccc2)c2cccs2)c1 (stereo unspecified) | 0 | 0 | 0 | 0 | 0 | 73 | 3.3
CC(C)(C)NC(=O)CSc1ncnc2c1cnn2-c1ccccc1 | 0 | 0 | 0 | 0 | 0 | 0 | -
Cc1nn(Cc2ccccc2)c2c1C(c1cccnc1)C(C#N)=C(N)O2 (stereo unspecified) | 0 | 0 | 0 | 0 | 0 | 72.7 | 12.8
CC1CCC(NC(=O)CCN2C(=O)C3CC=CCC3C2=O)CC1 (stereo unspecified) | 0 | 0 | 0 | 0 | 0 | - | -
O=C1C(Cl)=C(NCc2cccnc2)C(=O)c2ccccc21 | 0 | 0 | 0 | 0 | 0 | 75.8 | 9.41
COc1ccc(-c2csc(CCN3N=C(C)CC3=O)n2)cc1 | 0 | 0 | 0 | 0 | 0 | 85.8 | 4.77
Cc1cccc(NC(=O)N2CCCCCC2)c1 | 0 | 0 | 0 | 0 | 0 | 0 | -
CCOC(=O)C1=C(c2ccccc2)NC(N)=NC1c1ccc(OCc2ccc(C(=O)OC)cc2)cc1 (stereo unspecified) | 0 | 0 | 0 | 0 | 0 | 46.1 | 26.3
O=C(O)c1ccccc1-c1ccccc1C(=O)Nc1ccc(-c2nc3cc(Cl)ccc3o2)cc1 | 0 | 0 | 0 | 0 | 0 | 36 | 17
O=[N+]([O-])c1cc(S(=O)(=O)C(F)(F)F)ccc1Sc1nc2ccccc2s1 | 0 | 0 | 0 | 0 | 0 | 85 | 0.25
Cc1ccccc1NC1=C/C(=N\S(=O)(=O)c2cccs2)c2ccccc2C1=O | 0 | 0 | 0 | 0 | 0 | 37 | 1
SMILES | FBA Mtb inh | Rv3671c inh | Mtb bLac sens | GDH-TPI inh | UGM FP inh | RecA intein inh | GFP chromo cs
COc1ccccc1NC(=O)/C(=C/c1cccs1)NC(=O)c1ccco1 | 0 | 0 | 0 | 0 | 0 | 0 | -
COc1cc(NC(=O)OCc2ccccc2)c2ncccc2c1 | 0 | - | - | 0 | - | - | -
COc1ccc(OCc2cc(C(=O)NC3CCOC(C)(C)C3)no2)c2ccccc12 (stereo unspecified) | 0 | 0 | 0 | 0 | 0 | 54 | 12
COc1ccc(Cc2nccc3cc(OC)c(OC)cc23)cc1OC | 0 | 0 | 0 | 0 | 0 | 92.9 | 7.3
N#Cc1nc(-c2ccc(OCc3ccc(Cl)cc3)cc2)oc1N1CCC(C(N)=O)CC1 | 0 | 0 | 0 | 0 | 0 | 0 | -
Cc1ccc(NC(=S)/C(C#N)=C2/Nc3ccccc3S2)cc1 | 0 | - | - | 0 | - | - | -
COC(=O)[C@]1(Cc2ccccc2)N[C@H](c2ccc(SC3CCCCC3)c(OC)c2)[C@@H]2C(=O)N(C)C(=O)[C@@H]21 | 0 | 0 | 0 | 0 | 0 | - | -
CCN(CC)C(=O)C1=C(C)N(Cc2ccc(OC)cc2)C(=O)C(CC(=O)NC(c2ccccc2)c2ccccc2)C1 (stereo unspecified) | 0 | - | - | 0 | - | - | -
O=C(c1ccc(C(=O)N2CCCc3ccccc32)s1)N1CCCc2ccccc21 | 0 | 0 | 0 | 0 | 0 | 0 | -
CC(=O)N(Cc1c(C)nn(-c2ccccc2)c1Cl)c1ccc(Cl)cc1 | 0 | 0 | 0 | 0 | 0 | 0 | -
Cc1cnc(NC(=O)CCCNC(=O)c2ccc(Cl)cc2)s1 | 0 | 0 | 0 | 0 | 0 | - | -
CC(C)Oc1cccc(C(=O)C2CCCN(C(=O)c3csnn3)C2)c1 (stereo unspecified) | 0 | 0 | 0 | 0 | 0 | 51.9 | 0
Clc1ccc2nc(CSc3nncn3-c3ccccc3)cn2c1 | 0 | 0 | 0 | 0 | 0 | 0 | -
Cn1c(=O)c([N+](=O)[O-])c(-n2cnc3ccccc32)c2ccccc21 | 0 | 0 | 0 | 0 | 0 | 63 | 22
CCCCNC(=O)N(O)C1N(/N=C/c2ccccc2F)C(=S)SC1(C)C (stereo unspecified) | 0 | 0 | 0 | 0 | 0 | 0 | -
COc1ccc(-c2oc(NC(=O)CCl)c(C#N)c2-c2ccc(OC)cc2)cc1 | 0 | 0 | 0 | 0 | 0 | 90 | 1.4
CCCc1nn(C)c2c1C(c1cccnc1)C(C#N)=C(N)O2 (stereo unspecified) | 0 | 0 | 0 | 0 | 0 | 59.7 | 24
O=[N+]([O-])c1cncc([N+](=O)[O-])c1Nc1cccc(O)c1 | 0 | 0 | 0 | 0 | 0 | 46 | 16
Clc1ccc(CNCCCSc2ncccn2)cc1Cl | 0 | 0 | 0 | 0 | 0 | 0 | -
COc1cc(NC(C)CCCN)c2ncccc2c1 (stereo unspecified) | 0 | 0 | 0 | 0 | 0 | 90.2 | 13.2
COc1ccccc1-c1cc(C(F)(F)F)nc(S(=O)(=O)CCCC(=O)NC(C)C)n1 | 0 | 0 | 0 | 0 | 0 | 0 | -
COc1cc(NCCCCCCCN)c2ncccc2c1 | 0 | 0 | 0 | 0 | 0 | 72.1 | 5.23
O=C1CCCC2=C1C1(CCCC1)N=C(Nc1nc3ccccc3o1)N2 | 0 | - | - | 0 | - | - | -
COc1cc(NC2CCCCC2O)c2nc(-c3ccc(Cl)cc3)ccc2c1 (stereo unspecified) | 0 | 0 | 0 | 0 | 0 | 51 | 0.18
COc1ccc(C(=O)Nc2cccc(OC(=O)c3ccco3)c2)cc1 | 0 | 0 | 0 | 0 | 0 | 0 | -
O=[N+]([O-])C(/C=C(/Cl)[N+](=O)[O-])=C(N1CCCCC1)N1CCCCC1 | 0 | 0 | ? | 0 | 0 | 49 | 20
CCC1CCCCN1C(=O)CCS(=O)(=O)c1ccccc1 (stereo unspecified) | 0 | 0 | 0 | 0 | 0 | 0 | -
